Compounds with a hit are over-represented: about 11% of the library has one in this group of screens.
HTT ATP protect = qHTS Multiplex Assay to Identify Dual Action Probes in a Cell Model of Huntington: Cytoprotection (ATP). PC12 HTT-Q103 induced, cytoprotection, ATP luminescence, 40 h. Potency, µM (titrated, usually from 56.4 µM), hits mostly activators. 230,000 compounds, 0.14% hits. AID 1471, 2008; note: nearly all actives have a fitted effect of over 45% in size
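Huntington model: PC12 line, ecdysone-inducible HTTQ103 exon1–GFP, tebufenozide 100 nM. Test articles in a dose series. Endpoint luminescence from cellular ATP.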
HPGD block = qHTS Assay for Inhibitors of HPGD (15-Hydroxyprostaglandin Dehydrogenase); 150,000 compounds, 4.3% hits; 15-hydroxyprostaglandin dehydrogenase [NAD(+)] (Homo sapiens), P15428; Potency, µM, hits mostly inhibitors; purified HPGD, NADH fluorescence kinetic, PGE2 substrate; active = well fitted inhibition curve with a large enough effect, not every such curve was filed as active; inconclusive = small, poorly fitted or top-dose-only effect, or another doubt; inactive = no such curve, though single readings can be large or run the other way
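20 nM HPGD preincubated 15 min at room temperature with compound in 50 mM Tris-HCl pH 8, 0.01% Tween 20. Started with 1 mM NAD+ and 30 uM prostaglandin E2; NADH fluorescence (360/450 nm) read 5 times over 30-s intervals, last minus first.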
HTT aggregate = qHTS Multiplex Assay to Identify Dual Action Probes in a Cell Model of Huntington: Aggregate Formation (GFP); PC12 HttQ103-GFP aggregates, Acumen cytometry, 40 h; Potency, µM (top dose mostly 46.1 µM), most hits filed as inhibitors; 220,000 compounds, 1.1% hits; note: nearly all actives have a fitted effect of over 60% in size
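Aggregate formation scored by laser-scanning cytometer (488 excitation, 500–530 emission) in lysed PC12 cells expressing Q103-GFP after 100 nM tebufenozide induction; library tested in dose series, with ATPLite reagent added in the multiplex.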
ALDH1A1 inh = qHTS Assay for Inhibitors of Aldehyde Dehydrogenase 1 (ALDH1A1). Aldehyde dehydrogenase 1A1 (Homo sapiens), P00352. Purified ALDH1A1, NADH fluorescence, propionaldehyde substrate. Potency, µM (doses to about 75.3 µM), usual class: inhibitors. 220,000 compounds, 7.3% hits; active = well fitted inhibition curve with a large enough effect, not every such curve was filed as active; inconclusive = small, poorly fitted or top-dose-only effect, or another doubt; inactive = no such curve, though single readings can be large or run the other way
CBFb RUNX1 block = qHTS Assay for Compounds Blocking the Interaction Between CBF-beta and RUNX1 for the Treatment of Acute Myeloid Leukemia; Runt-related transcription factor 1 (Homo sapiens) + Core-binding factor subunit beta …; AlphaScreen CBFb-His/RUNX1-biotin binding, biochemical; Potency, µM (highest dose often 59.8 µM), hits mostly inhibitors; 230,000 tested, under 10 active
Target sequence (Q01196 whole entry, looked up): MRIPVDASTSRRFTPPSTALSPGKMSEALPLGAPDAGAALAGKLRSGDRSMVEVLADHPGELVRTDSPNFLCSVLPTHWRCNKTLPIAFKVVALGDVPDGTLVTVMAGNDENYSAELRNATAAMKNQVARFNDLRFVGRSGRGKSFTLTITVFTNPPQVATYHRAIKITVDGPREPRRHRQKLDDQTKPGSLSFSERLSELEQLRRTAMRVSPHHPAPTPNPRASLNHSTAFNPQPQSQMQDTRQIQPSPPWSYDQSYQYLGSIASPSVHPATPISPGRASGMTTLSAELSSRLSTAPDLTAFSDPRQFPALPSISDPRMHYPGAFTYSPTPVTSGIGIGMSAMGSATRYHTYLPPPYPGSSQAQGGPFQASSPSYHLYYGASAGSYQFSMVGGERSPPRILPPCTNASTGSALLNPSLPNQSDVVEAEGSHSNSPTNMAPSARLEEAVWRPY
Target sequence (Q13951 whole entry, looked up): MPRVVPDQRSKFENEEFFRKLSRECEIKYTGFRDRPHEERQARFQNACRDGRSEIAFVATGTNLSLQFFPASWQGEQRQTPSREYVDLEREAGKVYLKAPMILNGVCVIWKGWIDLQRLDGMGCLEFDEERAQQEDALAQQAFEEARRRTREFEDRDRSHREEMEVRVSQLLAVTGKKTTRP
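Inhibition was taken as any reduction in AlphaScreen signal from the CBF-beta–RUNX1 pair (His and biotin tags, 30 nM each), measured after compound (15 min) and bead (90 min) incubations at room temperature.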
PNC inhibitor = High Content Assay for Compounds that inhibit the Assembly of the Perinucleolar Compartment | 140,000 compounds, 3.1% hits | PC3M PTB-GFP, PNC prevalence imaging, 16 h; hits give low values | activity change (PNC), negative = inhibition, % at 10 µM;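 active = readout at or below -70, meaning at least 70% loss of cells showing the perinucleolar compartment, a nuclear body marking cancer cells; inconclusive = readout between -30 and a set limit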
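Compounds are pinned in duplicate onto adhered PC3M cells stably expressing GFP-tagged PTB and incubated 16 h at 37 C. Cells are then fixed, nuclei stained with Hoechst, and PNC-positive cells counted.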
Each line names hits and unclear results; the compound was inactive in the other large screens. Unless noted, calls come from the whole dose curve; as a rule, active = well fitted curve in the direction sought with a large enough effect; inconclusive = small, poorly fitted or top-dose-only effect, or another doubt; inactive = no such curve, though single readings can be large; an effect the other way counts as inactive or inconclusive.

O=c1[nH]c2ccc(Cl)cc2c(O)c1Cc1ccccc1	ALDH1A1 inh inconclusive (no result: HPGD block, PNC inhibitor)
COc1cc(/C=C(\C#N)C(=O)NC(C)C)ccc1OCc1ccc(C(=O)O)cc1	ALDH1A1 inh inconclusive (no result: HPGD block, PNC inhibitor)
Cn1cc(Br)c(C(=O)NC(=S)N2CCN(c3ccccn3)CC2)n1	PNC inhibitor -86 (no result: HTT ATP protect)
CC(C)C1C(C#N)=C(N)Oc2n[nH]c(-c3ccccc3)c21 (configuration not stated)	none
COc1cccc(C2=NOC(C(=O)Nc3cc(C)on3)C2)c1 (configuration not stated)	none (no result: HPGD block, ALDH1A1 inh, PNC inhibitor)
O=C(NNC(=S)NC1CCCCC1)c1ccccc1O	HTT aggregate 10µM (no result: HPGD block, PNC inhibitor)
N#Cc1c(/N=C/c2cc3ccccc3s2)sc2c1CCC2	ALDH1A1 inh 25.1µM, PNC inhibitor inconclusive
Cc1cc(C2(c3cc(C)c(O)c(C(=O)O)c3)OS(=O)(=O)c3ccccc32)cc(C(=O)O)c1O	none (no result: HTT aggregate, CBFb RUNX1 block, PNC inhibitor)
O=C(/C=C/c1ccco1)Oc1cc(Br)cc(/C=N/NC(=O)c2ccccc2O)c1	HPGD block inconclusive, HTT aggregate 2.2µM, CBFb RUNX1 block inconclusive
Oc1cccc(CN2CCCCC2)c1	none (no result: HTT ATP protect)
O=[N+]([O-])/C(=C\Nc1ccccc1Cl)S(=O)(=O)c1ccccc1	HPGD block 32µM
O=S(=O)(NC1CCCC1)c1ccc(Br)s1	HPGD block 25µM
O=C(O)CCN1C(=O)c2ccc(NC(=O)CSc3ccccc3)cc2C1=O	HPGD block 20µM, ALDH1A1 inh inconclusive
Cc1cc(C(=O)Nc2sc3c(c2C#N)CCC(C(C)(C)C)C3)no1 (configuration not stated)	HPGD block inconclusive, ALDH1A1 inh inconclusive, PNC inhibitor inconclusive
CSc1sc(C(=O)NNC(C)=O)c2c1C1(CCC2)SCCS1	ALDH1A1 inh inconclusive (no result: HPGD block, PNC inhibitor)
CC(CO)(CO)Nc1ncnc2ccccc12	none (no result: HTT aggregate, CBFb RUNX1 block, PNC inhibitor)
COc1cccc(NC(=S)NCCN2CCOCC2)c1	PNC inhibitor -91
CN(c1ccccc1)S(=O)(=O)c1ccc(NC(=O)c2ccc(-c3ccccc3)cc2)cc1	HTT aggregate 12.6µM
COc1ccc(OC)c(-n2c(-c3cc(-c4ccco4)[nH]n3)n[nH]c2=S)c1	none (no result: HPGD block, PNC inhibitor)
O=C(NCc1ccco1)c1sc2cc(F)ccc2c1Cl	HPGD block 25µM
CC(C)CN1C(=S)SC(C)(C)C1n1oc(=O)n(-c2ccccc2)c1=O (configuration not stated)	none
COc1ccc(NC(=O)N(C2CCCCC2)C(C)c2ccco2)c(OC)c1 (configuration not stated)	none
Cc1ccc(S(=O)(=O)Nc2ccccc2C(=O)c2ccc(C)c(C)c2)cc1	HPGD block inconclusive, ALDH1A1 inh inconclusive (no result: HTT aggregate, CBFb RUNX1 block, PNC inhibitor)
Cc1cc(C)nc(Sc2nc(C)nc3c2oc2ccccc23)n1	HPGD block 32µM, ALDH1A1 inh inconclusive (no result: HTT aggregate)
COc1ccc(C(=O)C2CCCN(C(=O)c3noc4c3CCCC4)C2)cc1F (configuration not stated)	ALDH1A1 inh 3.55µM (no result: HPGD block, PNC inhibitor)
CCc1nnc(NS(=O)(=O)c2ccc(NC(=S)NC(=O)/C=C/c3ccc(C(C)C)cc3)cc2)s1	HPGD block 25µM
C/C(=N\NC(=O)c1ccc(Cl)c(Cl)c1)c1ccc(Br)s1	none
Cc1nc(Nc2cccc(C(C)O)c2)c2nnn(Cc3ccccc3F)c2n1 (configuration not stated)	ALDH1A1 inh 4.5µM (no result: HPGD block, PNC inhibitor)

Screening results as filed in PubChem.
